The results in this text go back to PubChem BioAssay.

Active and inactive are the calls of the source. Unless noted, no rule for the calls is given here.

Assay [1] relates to Wnt5a (protein binding on small-molecule microarray). The assay can be described thus: small molecules binding Wnt5a protein – biophysical, small-molecule microarray, 635/667 nm fluorescence, primary screen (AID 1142).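 Also: fluorescence read at 667 nm with signal to noise per printed feature.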 Particulars: 635 nm fluorescence, higher = more signal.
The nature of assay [2]: ATP-based viability of Huh7 replicon cells – cell-based, CellTiter-Glo luminescence, basal, 48 h, cytotoxicity control for HCV replication inhibitor project, primary screen (AID 1143).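 Also: Huh7 hepatoma cells carrying a hepatitis C replication reporter with no stimulus; test concentration not given here.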 The note with it: higher = more signal, called active from +8 up or from −8 down.
Assay [3] in a line: Pseudomonas biofilm growth suppression – PAO1 strain, BacTiter-Glo luminescence, LB-PBS, primary screen (AID 1144). Particulars: P. aeruginosa PAO1 biofilm, 12 h, higher = more signal.
The nature of assay [4]: basal CRE-LacZ reporter activity in PC12 – cell-based, unstimulated, primary screen (AID 1145). The note with it: no forskolin, luminescence, 4.5 h, higher = more signal, called active from +8 up or from −8 down.
The nature of assay [5]: forskolin-driven CRE-LacZ activity in PC12 – cell-based, CRE-LacZ reporter, forskolin-stimulated, primary screen (AID 1146).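 Also: PC12 cells with 6xCRE LacZ reporter stimulated by forskolin 10 µM; beta-galactosidase reporter signal reflecting CREB driven transcription.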 Particulars: luminescence, 4.5 h, higher = more signal, called active from +8 up or from −8 down.
In assay [6] the target is Streptavidin (Streptomyces avidinii) (UniProt P22629). The assay can be described thus: compounds binding control protein streptavidin – biophysical, small-molecule microarray, 635/667 nm fluorescence, artefact control for SMM compound annotation, primary screen (AID 1147).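 Also: signal reflects streptavidin binding to arrayed compounds as a control protein.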 Particulars: higher = more signal.
Sequence of Streptavidin (Streptomyces avidinii) (P22629 whole entry, looked up): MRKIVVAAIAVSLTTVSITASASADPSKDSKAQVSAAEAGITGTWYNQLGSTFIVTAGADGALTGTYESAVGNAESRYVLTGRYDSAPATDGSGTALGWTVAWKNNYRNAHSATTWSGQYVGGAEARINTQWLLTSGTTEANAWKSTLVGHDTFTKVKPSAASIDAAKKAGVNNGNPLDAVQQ
Assay [7] can be described thus: probe aInhba binding on compound microarray – biochemical, small-molecule microarray, 635/667 nm fluorescence, primary screen (AID 1148).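 Also: score merges 667nm spot fluorescence with signal-to-noise for antibody binding to printed compounds.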 The note with it: higher = more signal.
The target of assay [8] is Torsin-1A (Homo sapiens) (UniProt O14656). The assay can be described thus: TOR1A wild-type binding on microarray – cell lysate, small-molecule microarray, lysate, 635/667 nm, primary screen (AID 1149). Particulars: COS7 hTOR1A-WT lysate, 635 nm fluorescence, higher = more signal.
Sequence of Torsin-1A (Homo sapiens) (O14656 whole entry, looked up): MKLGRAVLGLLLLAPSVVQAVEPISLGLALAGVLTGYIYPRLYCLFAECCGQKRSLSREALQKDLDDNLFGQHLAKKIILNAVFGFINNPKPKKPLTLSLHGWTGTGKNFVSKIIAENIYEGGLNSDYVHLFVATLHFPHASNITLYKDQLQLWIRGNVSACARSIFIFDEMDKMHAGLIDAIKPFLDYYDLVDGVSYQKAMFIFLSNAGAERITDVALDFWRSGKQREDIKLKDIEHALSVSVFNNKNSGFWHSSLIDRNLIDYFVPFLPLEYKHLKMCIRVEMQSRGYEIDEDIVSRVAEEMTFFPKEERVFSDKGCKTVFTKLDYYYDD
For assay [9] the target is unchanged. Put plainly: torsin A mutant lysate binding on microarrays – cell lysate, small-molecule microarray, COS7 lysate, 635/667 nm fluorescence, primary screen (AID 1150).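 Also: score pools 667 nm emission and signal to noise measuring lysate protein binding.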 Particulars: COS7 hTOR1A mutant lysate, 635 nm fluorescence, higher = more signal.
The test system of assay [10] is Sonic hedgehog protein (Shh). Put plainly: Sonic hedgehog microarray binding compounds – biochemical, small-molecule microarray, 635/667 nm fluorescence, primary screen (AID 1151).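 Also: Shh protein binding to compounds spotted on small-molecule microarray slides; score combines spot fluorescence intensity with signal-to-noise across triplicate slides.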 Particulars: 635 nm fluorescence, higher = more signal.

Turning to `CC(C)(C)OC(=O)CC[C@@]1(C(=O)NCc2ccccc2)N=C(c2ccc(OCCCO)cc2)O[C@@H]1c1ccccc1N=[N+]=[N-]`, the composite z-score in [1] was 0.717; in [6], 1.8; in assay [7], 0.0839; in the assay with Torsin-1A (Homo sapiens) [8], -0.183; with Torsin-1A (Homo sapiens) [9] it was 1.33; in assay [10], 0.101. Besides, the z-score in [2] was -2.53 (inactive); in assay [3] it was 0.014 (inactive); in [4] it was 1.73 (inactive); in [5] it was -0.947 (inactive).

`O=C(NCC(F)(F)F)[C@@H]1c2ccccc2C(=O)N(Cc2ccccc2C(F)(F)F)[C@H]1c1ccc(CO)cc1`: the composite z-score in assay [1] was 0.38; in assay [6], -0.631; in assay [7], 0.0906; with Torsin-1A (Homo sapiens) [8], 0.702; with Torsin-1A (Homo sapiens) [9], -0.274; in assay [10], 0.0223. In addition, the z-score in assay [2] was -0.325 (inactive); in [3] it was 0.266 (inactive); in [4] it was -0.295 (inactive); in assay [5], 1.02 (inactive).

In the case of `[N-]=[N+]=Nc1ccccc1C[C@]1(C(=O)N2CCOCC2)N=C(c2ccc(OCCCO)cc2)O[C@H]1c1ccccc1`, the composite z-score in assay [1] is 1.01; in [6], 0.65; in assay [7] it was -0.0279; in the assay with Torsin-1A (Homo sapiens) [8], 1.14; in the assay with Torsin-1A (Homo sapiens) [9] it was 0.272; in assay [10] it was 0.276. Further, the z-score in [2] is -3.57 (inactive); in assay [3], 0.567 (inactive); in assay [4], 0.204 (inactive); in assay [5], -0.0807 (inactive).

With `CCCCCCc1nc(C2CC2)cc2c1[Si](C(C)C)(C(C)C)OC2`, the composite z-score in [1] was -0.306; in [6] it was 0.312; in [7], -0.261; in the assay with Torsin-1A (Homo sapiens) [8], -0.522; with Torsin-1A (Homo sapiens) [9], -0.751; in assay [10], -0.694. In addition, the z-score is -2.44 (inactive) in [2], -0.486 (inactive) in assay [3], 1.59 (inactive) in assay [4] and 0.997 (inactive) in assay [5].

With `O=C(NCCCCCNC(=O)/C(Cc1ccccc1)=N/O)OCc1ccccc1`, the composite z-score in assay [1] is -0.211; in assay [6], 0.153; in assay [7] it was -0.245; with Torsin-1A (Homo sapiens) [8], 0.847; with Torsin-1A (Homo sapiens) [9], -0.013; in [10] it was -0.103. For the same molecule, the z-score in [2] is -1.82 (inactive); in assay [3] it was -1.37 (inactive); in assay [4] it was 3.77 (inactive); in assay [5] it was -1.44 (inactive).

Consider `COCCCNC(=O)[C@@]1(Sc2ccc(C)cc2)CC(=O)N(C2CCCCC2)[C@@H]1c1ccc(CO)cc1`, for which the composite z-score in assay [1] was 0.0421; in assay [6], -0.749; in assay [7] it was -0.154; with Torsin-1A (Homo sapiens) [8] it was -1.51; with Torsin-1A (Homo sapiens) [9] it was -0.424; in [10], -0.911. Besides, the z-score in assay [2] is -0.0515 (inactive); in assay [3], -0.319 (inactive); in assay [4] it was 0.118 (inactive); in assay [5] it was 1.7 (inactive).

Take `CCOC(=O)C[C@H]1[C@H](OC(=O)Cc2ccc3c(c2)OCO3)[C@@H](NC(=O)CC(C)C)c2cc(OCCCO)ccc2N1C(=O)Cc1ccc(OC)cc1`: the composite z-score in assay [1] is -0.199; in assay [6] it was -0.0258; in assay [7], -0.0471; with Torsin-1A (Homo sapiens) [8], 0.288; with Torsin-1A (Homo sapiens) [9] it was -0.115; in assay [10], -0.113. The z-score in assay [2] was -1.04 (inactive); in [3], 0.29 (inactive); in assay [4] it was 0.0918 (inactive); in assay [5], -0.513 (inactive).

As for `COC(=O)[C@@]1(Cc2ccc(F)cc2)[C@H]2c3cc(C(=O)N(C)C)n(Cc4cc(F)cc5c4OCOC5)c3C[C@H]2CN1C(=O)c1ccccc1`, the composite z-score in [1] worked out at 0.462; in assay [6], 1.15; in [7], 0.115; with Torsin-1A (Homo sapiens) [8], 0.141; with Torsin-1A (Homo sapiens) [9], 0.702; in assay [10], 0.3. Besides, the z-score in [2] is -3.74 (inactive); in assay [3], 0.258 (inactive); in assay [4], 0.397 (inactive); in assay [5], -0.201 (inactive).

On to `COCCOC(=O)N1C(=O)[C@@]2(c3cc(C#Cc4ccc(OC)cc4)ccc31)[C@H](c1ccc(O)cc1)N1[C@H](c3ccccc3)[C@H](c3ccccc3)OC(=O)[C@H]1[C@@H]2C(=O)N1CCCCCCC1`, for which the composite z-score is 0.608 in assay [1]; 1.25 in assay [6]; 1.12 in assay [7]; -0.0107 with Torsin-1A (Homo sapiens) [8]; 0.913 with Torsin-1A (Homo sapiens) [9]; 0.379 in assay [10]. The z-score in assay [2] was -0.86 (inactive); in [3] it was -0.144 (inactive); in [4] it was 0.0653 (inactive); in assay [5] it was 0.895 (inactive).

For the molecule `COc1ccc(-c2cc3c(c(CCc4ccccc4)n2)[Si](C(C)C)(C(C)C)OC3)cn1`, the composite z-score is -0.131 in assay [1]; 0.294 in [6]; -0.0986 in [7]; 0.188 in the assay with Torsin-1A (Homo sapiens) [8]; -0.168 with Torsin-1A (Homo sapiens) [9]; 0.434 in assay [10]. In addition, the z-score was -0.817 (inactive) in assay [2], -0.0937 (inactive) in [3], -0.127 (inactive) in [4] and 0.307 (inactive) in assay [5].

Turning to `O=C(CS)NCCCCCNC(=O)[C@@H]1C[C@@H]2C(=O)N3CCC[C@H]3C(=O)N2[C@@H]1c1cccc(OCCO)c1`, the composite z-score was 0.336 in [1]; 0.281 in assay [6]; -0.46 in [7]; 1.44 with Torsin-1A (Homo sapiens) [8]; 0.656 in the assay with Torsin-1A (Homo sapiens) [9]; 0.792 in assay [10]. Also, the z-score in assay [2] is -0.0341 (inactive); in assay [3] it was -0.448 (inactive); in assay [4], 0.143 (inactive); in [5], -0.16 (inactive).

On to `CCOC(=O)C[C@H]1[C@H](OC(=O)c2cc3ccccc3oc2=O)[C@@H](NC(=O)c2ccc(-c3ccccc3)cc2)c2cc(OCCCO)ccc2N1C(=O)c1ccc2ccccc2n1`, for which the composite z-score in assay [1] was 0.355; in [6], 0.207; in assay [7], 0.166; in the assay with Torsin-1A (Homo sapiens) [8], 0.626; in the assay with Torsin-1A (Homo sapiens) [9] it was 0.572; in assay [10], 1.84. For the same molecule, the z-score in [2] is -0.168 (inactive); in assay [3], -1.1 (inactive); in assay [4], 1.03 (inactive); in [5], 0.644 (inactive).

As to `COCCCNC(=O)[C@]1(CCS(=O)(=O)c2ccccc2)N=C(c2ccc(OCCCO)cc2)O[C@@H]1c1ccccc1CN=[N+]=[N-]`, the composite z-score in assay [1] is 1.31; in [6] it was 2.07; in assay [7] it was 0.424; with Torsin-1A (Homo sapiens) [8], 1.35; with Torsin-1A (Homo sapiens) [9], 0.738; in assay [10], 0.36. Besides, the z-score in assay [2] was -0.635 (inactive); in [3], 0.267 (inactive); in assay [4] it was -0.781 (inactive); in [5] it was -0.969 (inactive).

As to `[N-]=[N+]=NCc1ccccc1C[C@@]1(C(=O)N2CCCCC2)N=C(c2ccc(OCCCO)cc2)O[C@@H]1c1ccccc1`, the composite z-score in assay [1] was 0.462; in assay [6], 0.325; in [7], 0.159; in the assay with Torsin-1A (Homo sapiens) [8], -0.0373; with Torsin-1A (Homo sapiens) [9], 0.601; in assay [10] it was -0.762. The z-score in assay [2] is -4.99 (inactive); in [3] it was 0.914 (inactive); in assay [4], -0.552 (inactive); in assay [5], 0.886 (inactive).

For `COCCOC(=O)N1C(=O)[C@@]2(c3cc(C#CC4=CCCCC4)ccc31)[C@H](c1ccc(O)cc1)N1[C@H](c3ccccc3)[C@H](c3ccccc3)OC(=O)[C@H]1[C@@H]2C(=O)N1CCN(c2ncccn2)CC1`, the composite z-score is -0.299 in assay [1]; -1.34 in [6]; -0.152 in [7]; -0.692 with Torsin-1A (Homo sapiens) [8]; -1.27 in the assay with Torsin-1A (Homo sapiens) [9]; -0.589 in assay [10]. Moreover, the z-score was 0.498 (inactive) in assay [2], -0.572 (inactive) in assay [3], -0.467 (inactive) in assay [4] and -0.0588 (inactive) in assay [5].
